From PubChem
This is one part of a sample in which hits are shown more often than they occur.
STK33 inh: inhibitors of human STK33 kinase; actives 0.44% (n = 27,000); Q9BYT3; AID 2322; inhibition, % at 12.5 µM; ADP-Glo luminescence, MBP substrate; in the data active = inhibition above about 20%; inconclusive = no clear call, values can overlap the other calls
Target sequence (Q9BYT3 whole entry, looked up): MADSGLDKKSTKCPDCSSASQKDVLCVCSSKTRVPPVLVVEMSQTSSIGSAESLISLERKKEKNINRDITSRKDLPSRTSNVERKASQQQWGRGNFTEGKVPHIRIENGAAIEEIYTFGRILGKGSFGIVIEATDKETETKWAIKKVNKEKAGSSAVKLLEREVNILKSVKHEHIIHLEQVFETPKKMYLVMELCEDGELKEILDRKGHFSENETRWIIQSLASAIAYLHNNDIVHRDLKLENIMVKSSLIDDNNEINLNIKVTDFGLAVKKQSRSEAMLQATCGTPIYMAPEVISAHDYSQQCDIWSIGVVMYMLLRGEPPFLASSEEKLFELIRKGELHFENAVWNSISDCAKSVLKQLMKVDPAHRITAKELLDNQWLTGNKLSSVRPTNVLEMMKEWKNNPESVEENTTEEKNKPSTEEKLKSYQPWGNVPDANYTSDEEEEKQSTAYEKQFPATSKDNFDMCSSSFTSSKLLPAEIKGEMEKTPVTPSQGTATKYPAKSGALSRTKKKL
NOMO-1 viab: STK33 inhibitor candidate reducing NOMO-1 cell viability | NOMO-1 AML viability, CellTiter-Glo luminescence, 72 h | inhibition, % (test concentration not listed) | actives 7.5% (n = 37,000); in the data active = inhibition above about 80%; inconclusive = no clear call, values can overlap the other calls
PD-1 reverse act: activators reversing PD-1 mediated T-cell inhibition | AID 2316 | primary human CD4 T cells, PD-L1 beads, CellTiter-Glo 96 h | 29,000 tested, under 10 active | activation, % (no concentration beside the values); call rule not given here
Large screens that a line does not name were inactive.

C[C@@H]1CN([C@@H](C)CO)C(=O)Cc2cc(NC(=O)Nc3ccccc3)ccc2O[C@@H]1CN(C)Cc1ccc(C(F)(F)F)cc1	NOMO-1 viab 119
Nc1nc(Cl)nc2c1ncn2C1C[C@@H](O)C(CO)O1 (stereo partly specified)	NOMO-1 viab 98
C[C@@H]1CN([C@H](C)CO)C(=O)Cc2cc(NS(=O)(=O)c3ccccc3)ccc2O[C@@H]1CN(C)Cc1ccc(C(=O)Nc2ccccc2N)cc1	NOMO-1 viab 116 (no result: STK33 inh)
C[C@H](CO)N1C[C@H](C)[C@H](CN(C)Cc2ccc(Oc3ccccc3)cc2)Oc2ccc(NS(=O)(=O)c3ccc(Cl)cc3)cc2CC1=O	NOMO-1 viab 116
CN1C(=O)C(CC(=O)Nc2ccc(Cl)cc2)N(Cc2ccco2)C1=S (stereo unspecified)	NOMO-1 viab 152
CC(C)NC(=O)Nc1ccc2c(c1)CC(=O)N([C@@H](C)CO)C[C@H](C)[C@H](CN(C)Cc1ccc(C(F)(F)F)cc1)O2	none
O=C(Oc1ccc(S(=O)(=O)c2ccc(OC(=O)c3cccs3)cc2)cc1)c1cccs1	none (no result: STK33 inh)
C[C@H](CO)N1C[C@H](C)[C@H](CN(C)Cc2ccc(C(F)(F)F)cc2)Oc2ccc(NC(=O)Nc3ccc(C(F)(F)F)cc3)cc2CC1=O	NOMO-1 viab 129
O=C1C=CC(=C(c2ccc(O)cc2)c2ccc(O)cc2)C=C1	NOMO-1 viab 108 (no result: PD-1 reverse act)
Nc1ncnc2c1c1nc3ccccc3nc1n2CCc1ccccc1	none
C[C@@H]1CN([C@@H](C)CO)C(=O)c2cccc(NC(=O)C3CC3)c2O[C@H]1CN(C)Cc1ccc(C(=O)Nc2ccccc2N)cc1	none (no result: STK33 inh)
C[C@H]1CN([C@@H](C)CO)C(=O)c2cccc(NC(=O)NC3CCCCC3)c2O[C@H]1CN(C)S(=O)(=O)c1ccc(Cl)cc1	NOMO-1 viab 98 (no result: STK33 inh)
COc1cccc(-c2ccc(C#N)c(SCC(=O)Nc3ccccc3Br)n2)c1	none (no result: PD-1 reverse act)
Cc1ccc(-n2c(SCC(=O)Nc3sc4c(c3C#N)CCCC4)nnc2-c2ccccc2)cc1	none
C[C@@H]1CN([C@H](C)CO)C(=O)Cc2cc(NC(=O)Nc3ccc(C(F)(F)F)cc3)ccc2O[C@@H]1CN(C)Cc1ccccc1	NOMO-1 viab 118
C[C@@H]1CN([C@@H](C)CO)C(=O)c2cccc(NC(=O)C3CCCCC3)c2O[C@@H]1CN(C)Cc1ccc(C(=O)Nc2ccccc2N)cc1	NOMO-1 viab 127 (no result: STK33 inh)
CNC(=S)N1N=C2c3ccccc3CCC2C1c1ccc(OC)cc1 (stereo unspecified)	none (no result: STK33 inh)
N#CC(C(=O)c1cccs1)=C1SCCCS1	none (no result: STK33 inh)
C[C@@H]1CN([C@H](C)CO)C(=O)Cc2cc(NC(=O)Nc3ccc(C(F)(F)F)cc3)ccc2O[C@@H]1CN(C)Cc1ccc(C(=O)Nc2ccccc2N)cc1	NOMO-1 viab 138 (no result: STK33 inh)
COC(=O)c1c(NC(=S)NCc2ccccn2)sc2c1CCC2	none (no result: NOMO-1 viab, PD-1 reverse act)
C[C@@H]1CN([C@H](C)CO)C(=O)c2cccc(NC(=O)NC3CCCCC3)c2O[C@@H]1CN(C)Cc1ccc(C(=O)Nc2ccccc2N)cc1	NOMO-1 viab 127 (no result: STK33 inh)
Nc1ncnc2c1ncn2C1CCC(CO)O1 (stereo unspecified)	none
O=C(CC1NC2CCCCC2NC1=O)Nc1ccccc1 (stereo unspecified)	none (no result: PD-1 reverse act)
Cc1nc(-c2ccccc2)sc1C(=O)C1C(=O)C(=O)N(CCN(C)C)C1c1cccc([N+](=O)[O-])c1 (stereo unspecified)	none
CC(C)c1cc(I)ccc1NC(=O)CSc1nc2ccccc2c(=O)[nH]1	none (no result: PD-1 reverse act)
O=C1NC(=O)c2cc(-c3ccccc3)ccc21	none (no result: STK33 inh)
O=C(NCc1ccco1)c1cccc(NC(=O)c2ccc(Br)cc2)c1	none (no result: PD-1 reverse act)
C[C@@H]1CN([C@H](C)CO)C(=O)c2cccc(NC(=O)Nc3ccc(C(F)(F)F)cc3)c2O[C@H]1CN(C)C(=O)Nc1ccc2c(c1)OCO2	NOMO-1 viab 116 (no result: STK33 inh)
N#CC1=C(N)N2CCSC2=NC1(C(F)(F)F)C(F)(F)F	none (no result: STK33 inh)
Cc1c(Br)c([N+](=O)[O-])nn1C(C)C(=O)Nc1ccccc1C(F)(F)F (stereo unspecified)	none
Cn1nnnc1SCC(=O)Nc1cccc(Cl)c1Cl	none (no result: PD-1 reverse act)
Nc1nc(Cc2ccc(F)cc2F)no1	none (no result: STK33 inh)
O=C(NCc1n[nH]c(=O)c2ccccc12)c1cc2ccccc2oc1=O	none (no result: NOMO-1 viab, PD-1 reverse act)
Cc1ccc(C(=O)CC(C(=O)O)N2CCN(C)CC2)cc1 (stereo unspecified)	none
CC(=O)Nc1ccc(NC(=O)CNS(=O)(=O)c2c(C)cc(C)cc2C)cc1	none
CC1(C)CC(=O)c2c([nH]c(-c3ccccc3)c2-c2ccccc2)C1	NOMO-1 viab 92 (no result: STK33 inh)
C[C@@H]1CN([C@@H](C)CO)C(=O)c2cc(NC(=O)C3CCCCC3)ccc2O[C@@H]1CN(C)Cc1ccc2c(c1)OCO2	none (no result: STK33 inh)
C[C@@H]1CN([C@H](C)CO)C(=O)Cc2cc(NC(=O)CCC(F)(F)F)ccc2O[C@@H]1CN(C)Cc1ccc(Cl)c(Cl)c1	NOMO-1 viab 116
Cc1ccc(NC(=O)CCCC(=O)Nc2ccc(C)c(C)c2)cc1C	none (no result: NOMO-1 viab, PD-1 reverse act)
Cc1ccc(-c2nc3cc(Cl)cc(Cl)c3o2)cc1NC(=O)COc1ccccc1	none
